High-throughput results (PubChem)
CYP2C9 act – activators of human CYP2C9 | P11712 | actives 1.4% (n = 96,000) | AID 1024 | activation factor at 5 µM | recombinant CYP2C9, luciferin-H conversion, luminescence; active compounds read high; factor 1 = untreated enzyme, 0 = blocked;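 active means activation factor of 2 or more for CYP2C9 at a 5 µM dose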
CYP2C19 inh – human CYP2C19 inhibition. CYP2C19 Supersomes, luciferin-H EGE luminescence, 30 min. inhibition, % at 5 µM. actives 21% (n = 96,000). AID 778;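 active means CYP2C19 inhibition above a set limit at 5 µM in the primary screen, cut at about 50% in these data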
Target sequence (P33261 whole entry, looked up): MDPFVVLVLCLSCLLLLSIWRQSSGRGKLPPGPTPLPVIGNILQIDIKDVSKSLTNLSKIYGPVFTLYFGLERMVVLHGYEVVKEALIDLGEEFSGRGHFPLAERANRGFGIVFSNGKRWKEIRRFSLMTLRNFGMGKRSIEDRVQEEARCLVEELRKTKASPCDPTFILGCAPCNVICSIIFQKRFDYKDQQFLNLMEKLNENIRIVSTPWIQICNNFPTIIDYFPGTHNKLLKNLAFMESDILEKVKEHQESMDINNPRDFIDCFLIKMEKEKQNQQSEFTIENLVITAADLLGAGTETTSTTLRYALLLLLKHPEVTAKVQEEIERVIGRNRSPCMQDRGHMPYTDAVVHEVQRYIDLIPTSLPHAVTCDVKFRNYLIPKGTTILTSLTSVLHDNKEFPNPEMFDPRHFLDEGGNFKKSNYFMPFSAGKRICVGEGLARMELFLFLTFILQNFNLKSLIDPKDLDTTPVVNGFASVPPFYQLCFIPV
CYP2C19 act – increases human CYP2C19 enzyme activity | recombinant CYP2C19, luciferin-H EGE luminescence; active compounds read high; 0 = fully inhibited enzyme, 1 = untreated enzyme | 96,000 tested, under 10 active | AID 1025 | activation factor at 5 µM;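 active means activation factor of at least 2 at 5 µM in the primary screen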
Cav32 inh – blocks human Cav3.2 T-type calcium channel | actives 4% (n = 100,000) | Cav3.2-expressing cells, Fluo-4 calcium fluorescence FDSS; active compounds read low | B-score at 10 µM;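 active means single-dose well whose peak fluorescence ratio is a statistical outlier from its plate by either plate-standardised score or position-corrected B-score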
CYP2C9 inhib – human CYP2C9 inhibition. CYP2C9 Supersomes, luciferin-H conversion, luminescence. P11712. inhibition, % at 5 µM. actives 20% (n = 96,000);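 active means blocking of liver enzyme CYP2C9 beyond about 50% at 5 µM, limit read from the data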
A number is an active result; . = inactive; / = no result shown. An excerpt weighted towards active compounds, which were near 27% of everything screened.

SMILES | CYP2C9 act | CYP2C19 inh | CYP2C19 act | Cav32 inh | CYP2C9 inhib
COC(=O)Cc1c(O)ccn(Cc2cccc3ccccc23)c1=O | . | 64 | . | . | .
CC(=O)Nc1ccc2ccccc2c1 | . | . | . | . | .
c1coc(-c2nc3c([nH]2)CCc2nonc2-3)c1 | . | . | . | . | .
CC(=O)c1cccc(Nc2nc(=O)c3cccnc3s2)c1 | . | 74 | . | . | 78
C#CC(=O)N(c1cccc(OC)c1)C(C(=O)NC1CCCC1)c1cccs1 (stereo not given) | . | 57 | . | . | .
Cn1c(SCC(=O)Nc2cc(=O)n(C)c(=O)n2C)nnc1-c1cccs1 | . | . | . | / | .
COc1cc(C)nc(NS(=O)(=O)c2ccccc2)n1 | . | . | . | . | .
Cc1ccc(CSc2nnc(-c3ccncc3)n2C)cc1 | . | 73.4 | . | . | .
Cc1c(NC(=O)c2noc3c2CCc2ccccc2-3)c(=O)n(-c2ccccc2)n1C | / | / | / | . | /
CCCN1CCC(=O)N([C@H](CSc2ccc(OC)cc2)c2ccccc2)CC1 | / | / | / | . | /
CCN1C(=O)CC(c2ccco2)Sc2ccccc21 (stereo not given) | . | 53 | . | . | .
Nn1c(-c2ccccn2)nnc1-c1ccccn1 | . | . | . | . | .
C=CCOc1c(Br)cc(CNc2ccc(NC(=O)C(C)C)c(OC)c2)cc1OC | . | 61 | . | -3.8 | .
CNc1cc(CS(=O)c2ccccc2)nc(-c2ccccc2)n1 (stereo not given) | . | 92.6 | . | . | .
Cc1cc(SCc2cc(=O)[nH]c3ccccc23)nc2ccccc12 | . | . | . | / | .
CCOc1ccc(C2=NNC(c3cccs3)=Nc3ccc(OCC)cc32)cc1 | . | . | . | / | 52.8
CCC(C)(C)n1nnnc1C(c1ccc(C)cc1)N(Cc1ccco1)Cc1cccs1 (stereo not given) | . | . | . | -5.8 | 90
O=S(=O)(c1ccc(OCC(O)CN2CCN(c3ccccc3)CC2)cc1)N1CCOCC1 (stereo not given) | . | 64.2 | . | . | .
CCOC(=O)C1CCN(S(=O)(=O)c2cc(Cl)c(C)cc2OC)CC1 | . | 97.9 | . | / | .
O=C(CCCNS(=O)(=O)c1cccc2nsnc12)NC1CCCCC1 | . | . | . | . | .
O=C(c1ccco1)N1c2ccccc2Sc2ccccc21 | / | / | / | -4.7 | /
Cc1noc(/C=C/N(C)C)c1S(=O)(=O)N1CCN(c2ccccc2)CC1 | . | . | . | . | .
COc1ccc(CN(C2CCCC2)S(=O)(=O)c2ccc(-n3cnnn3)c(OC)c2)cc1OC | . | . | . | . | .
CN(C)c1cccc(C(=O)Nc2cccc(F)c2)c1 | . | . | . | . | .
CCOC(=O)c1nn(-c2ccccc2)c(C)c1C(C)=O | . | 99.9 | . | . | .
SMILES | CYP2C9 act | CYP2C19 inh | CYP2C19 act | Cav32 inh | CYP2C9 inhib
CS(=O)(=O)N(CC(=O)NCc1ccccc1Cl)Cc1ccccc1 | / | / | / | . | /
CC(C)N(Cc1nc(-c2ccccc2)no1)C(=O)c1ccc(Br)o1 | . | 73 | . | . | 64
COc1cc2c(C#N)c(N3CCCC3)nc(N)c2c(N)n1 | / | / | / | . | /
COc1ccc(CCNC(=O)Cn2nnc(-c3ccc(N(C)C)cc3)n2)cc1OC | / | / | / | . | /
c1cn2cc(-c3ccc4c(c3)OCO4)nc2s1 | . | . | . | . | .
COc1ccc(S(=O)(=O)Nc2ccc(Oc3ncccn3)c(Cl)c2)cc1 | . | 99.7 | . | . | 98.3
CC(C)N(Cc1nc(-c2ccccc2)no1)C(=O)C1CCCCC1 | . | 85 | . | . | 81
CCOC(=O)C1=C(C)N=C2SC(C)C(=O)N2C1/C=C/c1ccccc1OC (stereo not given) | . | . | . | -5.19 | 79.8
COc1cccc(C(C#N)N2CCOCC2)c1 (stereo not given) | . | 78 | . | . | .
COc1cccc(CNC2CCCC2)c1 | . | . | . | . | .
O=C(NCc1ccco1)c1cc(C(=O)C2CC2)c[nH]1 | . | . | . | . | .
CC1(C)Cc2noc(N)c2C(C)(C)N1OC(=O)c1ccco1 | / | / | / | . | /
Cc1ccccc1-c1noc(C23CC4CC(CC(C4)C2)C3)n1 | . | . | . | . | .
O=C(Cc1coc(-c2ccc(F)cc2)n1)N1CCOCC1 | . | 50 | . | . | 52
